An excerpt weighted towards active compounds, which were near 4% of everything screened.
FLuc inh: firefly luciferase inhibition; P08659; purified firefly luciferase, luminescence, 8 min; Potency, µM (highest dose often 57.1 µM), actives largely listed as inhibitors; hit rate 2.2% among 72,000; also: nearly all actives have a fitted effect of over 40% in size
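Inhibition of light generation by firefly luciferase from ATP and luciferin was profiled with concentration-response curves per sample, ATP held at 10 uM within the enzyme's linear range. Plates were read by luminescence after an 8-minute ambient incubation.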
Caspase-1 inhib: allosteric or competitive inhibitors of human caspase-1; P29466; Caspase-1 enzyme, Ac-WEHD-AFC fluorogenic rate; Potency, µM (highest dose often 57.5 µM), usual class: inhibitors; hit rate 0.03% among 75,000
PK Bst: alters activity of Bacillus stearothermophilus pyruvate kinase. purified pyruvate kinase, luminescence ATP production; ribose 5-phosphate activator present at AC10. Potency, µM. hit rate 1.2% among 51,000. AID 361; in the data active = potency below about 11 µM; inconclusive = mostly about 12 µM to 25 µM;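 the screen sought inhibitors and activators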
Casp7 inh: allosteric or competitive inhibitors of human caspase-7. AID 889. hit rate 0.02% among 75,000. recombinant caspase-7, Ac-DEVD-AFC fluorescence rate. Potency, µM (doses to about 57.5 µM), usual class: inhibitors; active = well fitted inhibition curve with a large enough effect in the main read-out, with a control signal flat, not every such curve was filed as active; inconclusive = small, poorly fitted or top-dose-only effect, or a change in a side signal
Tau filament bind: binders of human tau filaments; recombinant tau filaments, thioflavin S fluorescence, 15 h; filaments grown with octadecylsulfate alongside compound; AID 596; hit rate 2% among 71,000; Potency, µM (series often up to 57.1 µM); P10636;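 also: actives lower thioflavin S fluorescence by blocking filaments or displacing dye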
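Thioflavine S fluorescence (ex 450, em 510 nm) reports filaments formed from 1 uM human tau plus 30 uM ODS over 15 h at 37 C (10 mM HEPES pH 7.4, 100 mM NaCl, 5 mM DTT); compounds displacing dye or blocking filaments lower signal.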
Hits are given with their value; [ ] = dose if it differs, or a comment. Unless noted, calls follow the shape of the dose curve; as a rule, active = well fitted curve in the direction sought with a large enough effect; inconclusive = small, poorly fitted or top-dose-only effect, or another doubt; inactive = no such curve, though single readings can be large; an effect the other way counts as inactive or inconclusive.

Results for CCN(CC)c1ccc(NC(=O)c2ccco2)cc1 ?
FLuc inh: 10µM; Caspase-1 inhib: inactive; PK Bst: inconclusive; Casp7 inh: inactive; Tau filament bind: inactive

Results for CC(=O)OC[C@H]1O[C@@H](CCO/N=C2/[C@H]3O[C@@H]3[C@@H](O)[C@H]3[C@H]2CCn2c(=O)n(-c4ccccc4)c(=O)n23)C=C[C@@H]1OC(C)=O ?
FLuc inh: inactive[11.4 µM]; Caspase-1 inhib: inactive[11.5 µM]; Casp7 inh: inactive[11.5 µM]

How did COc1cccc(NC(=O)CSc2nnc(-c3cc(-c4ccccn4)nc4ccccc34)o2)c1 do in these assays?
FLuc inh: inactive; Caspase-1 inhib: inactive; PK Bst: inactive; Casp7 inh: inactive[0.00368 µM]; Tau filament bind: 25.1µM

What do the screens show for `O=C1C(=O)c2ccccc2C(O)=C1Cc1ccccc1`?
FLuc inh: inactive[11.4 µM]; Caspase-1 inhib: inactive[11.5 µM]; Casp7 inh: inactive[11.5 µM]; Tau filament bind: inactive[11.4 µM]

What do the screens show for `CC(=O)c1cccc(NC(=O)c2cc3ccccn3n2)c1`?
FLuc inh: 3.16µM; Caspase-1 inhib: inactive; Casp7 inh: inactive; Tau filament bind: inactive

Results for CCOc1ccc(-c2nn3c(-c4ccccc4)nnc3s2)cc1 ?
FLuc inh: inactive; Caspase-1 inhib: inactive; PK Bst: 5.09; Casp7 inh: inactive; Tau filament bind: inactive

What do the screens show for `CC(=O)c1cccc(NC(=O)Nc2ccc(C(=O)N3CCOCC3)cc2)c1`?
FLuc inh: 12.6µM; Caspase-1 inhib: inactive; Casp7 inh: inactive; Tau filament bind: inactive

How did Cc1cc2nc(-c3ccc(NC(=O)C(C)C)cc3)oc2cc1C do in these assays?
FLuc inh: inactive; Caspase-1 inhib: inactive; Casp7 inh: inactive; Tau filament bind: inactive

Results for COCCn1c(CN2CCN(c3ccc(OC)cc3)CC2)nc2c1c(=O)n(C)c(=O)n2C ?
FLuc inh: inactive; Caspase-1 inhib: inactive; PK Bst: inactive; Casp7 inh: inactive; Tau filament bind: inactive

Results for O=c1c2ccccc2sc2c(CO)ccc(NCCN3CCCCC3)c12 ?
FLuc inh: inactive[11.4 µM]; Caspase-1 inhib: inactive[11.5 µM]; Casp7 inh: inactive[11.5 µM]; Tau filament bind: 3.16µM

What do the screens show for `Cc1occc1C(=O)Nc1cc(C(C)(C)C)on1`?
FLuc inh: 15.8µM; Caspase-1 inhib: inactive; Casp7 inh: inactive; Tau filament bind: inactive

Results for N=C1C(c2nc(-c3ccc(Cl)cc3)cs2)=C(O)CN1CCCN1CCOCC1 ?
FLuc inh: inactive; Caspase-1 inhib: inactive; PK Bst: 4.46; Casp7 inh: inactive; Tau filament bind: inactive

What do the screens show for `CNCCCCCCCCSc1nc(C(C)C)ccc1C(=O)c1cccs1`?
FLuc inh: inactive; Caspase-1 inhib: inactive; Casp7 inh: inactive; Tau filament bind: 12.6µM

Results for COc1ncc2nc(-c3cn(C)c4ccccc34)c(=O)n(C)c2n1 ?
FLuc inh: inactive[11.4 µM]; Caspase-1 inhib: inactive; Casp7 inh: inactive; Tau filament bind: inactive

Results for Cc1cccc(NC(=O)c2cc(-c3ccco3)nc3ccccc23)n1 ?
FLuc inh: inactive; Caspase-1 inhib: inactive; PK Bst: inactive; Casp7 inh: inactive; Tau filament bind: inactive

How did Clc1ccc(CSc2ncn[nH]2)cc1 do in these assays?
FLuc inh: inactive; Caspase-1 inhib: inactive; Casp7 inh: inactive; Tau filament bind: inactive

How did Clc1ccc2nc(NC3=NCN(CCN4CCOCC4)CN3)nc(-c3ccccc3)c2c1 do in these assays?
FLuc inh: inactive; Caspase-1 inhib: inactive; PK Bst: inactive; Casp7 inh: inactive; Tau filament bind: 7.94µM

What do the screens show for `Fc1ccc(-c2nnc(NC3=NCCCCC3)o2)cc1`?
FLuc inh: 2.51µM; Caspase-1 inhib: inactive; PK Bst: 4.51; Casp7 inh: inactive; Tau filament bind: inactive

How did CCOc1ccc(Nc2cc(C)nc(N3CCOCC3)n2)cc1 do in these assays?
FLuc inh: inactive; Caspase-1 inhib: inactive; PK Bst: 1.45; Casp7 inh: inactive; Tau filament bind: inactive

What do the screens show for `CCCCC/C=C\C[C@H](O)/C=C\c1cccc(C[C@H](O)CCCCO)n1`?
FLuc inh: inactive; Caspase-1 inhib: inactive; Casp7 inh: inactive; Tau filament bind: inactive

What do the screens show for `Cn1c(NCc2ccccc2Cl)nc2ccccc21`?
FLuc inh: 12.6µM; Caspase-1 inhib: inactive; Casp7 inh: inactive; Tau filament bind: inactive

How did N#Cc1c(/N=C/c2ccco2)sc2c1CCCCC2 do in these assays?
FLuc inh: 0.794µM; Caspase-1 inhib: inactive; PK Bst: 0.523; Casp7 inh: inactive; Tau filament bind: 15.8µM

What do the screens show for `COc1ccc(C(=O)N2CCC[C@@]3(CCN(C(=O)Nc4ccccc4)C3)C2)cc1`?
FLuc inh: inactive[11.4 µM]; Caspase-1 inhib: inactive; Casp7 inh: inactive; Tau filament bind: inactive

Results for CC(C)NC(=O)N1CC[C@@]2(CCCN(S(=O)(=O)c3ccccc3)C2)C1 ?
FLuc inh: inactive[11.4 µM]; Caspase-1 inhib: inactive; Casp7 inh: inactive; Tau filament bind: inactive

How did O=NN(Cc1ccc(Cl)cc1)[C@@H](C(=O)O)c1ccccc1 do in these assays?
FLuc inh: inactive[11.4 µM]; Caspase-1 inhib: inactive[11.5 µM]; Casp7 inh: inactive[11.5 µM]; Tau filament bind: inactive[11.4 µM]

What do the screens show for `CN(C)S(=O)(=O)c1cccc(C(=O)Nc2cc(Cl)ccc2O)c1`?
FLuc inh: 12.6µM; Caspase-1 inhib: inactive; PK Bst: inactive; Casp7 inh: inactive; Tau filament bind: inactive

How did CS(=O)(=O)N1CCN(C(=O)c2cc(-c3cccs3)nc3ccccc23)CC1 do in these assays?
FLuc inh: inactive; Caspase-1 inhib: inactive; Casp7 inh: inactive; Tau filament bind: inactive

How did CCn1c(C)nc2cc(-c3nc4n(n3)Cc3ccccc3-4)ccc21 do in these assays?
FLuc inh: 0.0501µM; Caspase-1 inhib: inactive; PK Bst: 0.0948; Casp7 inh: inactive; Tau filament bind: inactive

Results for CCc1cccc(CC)c1N(COC)C(=O)Cn1c(CO)nc2ccccc21 ?
FLuc inh: inactive; Caspase-1 inhib: inactive; PK Bst: inactive; Casp7 inh: inactive; Tau filament bind: inactive

What do the screens show for `O=C(CCCc1ccccc1)N1CCc2ccccc21`?
FLuc inh: 12.6µM; Caspase-1 inhib: inactive; Casp7 inh: inactive; Tau filament bind: inactive[11.4 µM]

What do the screens show for `Nc1nc(N2CCOCC2)nc2ccccc12`?
FLuc inh: inactive; Caspase-1 inhib: inactive; Casp7 inh: inactive; Tau filament bind: inactive

Results for CN(C)CN1C(=O)S/C(=C2/C(=O)N(CN(C)C)c3ccccc32)C1=O ?
FLuc inh: inactive[11.4 µM]; Caspase-1 inhib: inactive[11.5 µM]; Casp7 inh: inactive[11.5 µM]; Tau filament bind: inactive[11.4 µM]

What do the screens show for `COc1ccc(C(=O)NCC(=O)NC2=NCCS2)cc1`?
FLuc inh: inactive; Caspase-1 inhib: inactive; Casp7 inh: inactive; Tau filament bind: inactive

What do the screens show for `CC1(C)C[C@@H]2C(=O)CCC3O[C@@]3(C)CCC21` (some centres undefined)?
Caspase-1 inhib: inactive; Casp7 inh: inactive

What do the screens show for `Cc1occc1C(=O)Nc1ccc2ccccc2c1`?
FLuc inh: 20µM; Caspase-1 inhib: inactive; Casp7 inh: inactive; Tau filament bind: 10µM

What do the screens show for `CC1CC2C3CCC4=CC(=O)C=C[C@@]4(C)[C@]3(F)C(O)C[C@]2(C)[C@]1(O)C(=O)COP(=O)(O)O` (some centres undefined)?
Casp7 inh: inactive
